# Compound activity: PubChem BioAssay, Broad Institute
# In the library only some 2.1% were active in any assay of this set; here they are far more common.
# ROS inducer = raises reactive oxygen species in U2OS cancer cells; U2OS ROS induction, H2DCF-DA fluorescence; ROS induction (% of piperlongumine), % at 10 µM; 46,000 compounds, 2% hits; AID 624156; in the data active = ROS induction above about 79%, passing the limit was not always enough
# YB-1 expr inh = YB-1 expression inhibition | U2OS, qRT-PCR YB-1 vs CDIP delta delta Cp, 16 h; hits give high values; zero = DMSO, each unit about twofold | delta delta Cp (YB-1 minus CDIP) (no concentration beside the values) | 30,000 compounds, 0.37% hits;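 active = delta delta Cp rounded down to an integer at or above 3, about 3 SD of DMSO wells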;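 also: higher means less YB-1 transcript or more CDIP transcript relative to DMSO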
# Numbers stand for hits; . = inactive; / = not tested or not shown.
SMILES,ROS inducer,YB-1 expr inh
COc1ccc(NC(=O)N(C)C[C@@H]2Oc3ccc(NC(=O)C4CC4)cc3CC(=O)N([C@H](C)CO)C[C@H]2C)cc1,120,.
CCc1ccccc1NC(=O)CCSc1nc2n[nH]c(C)c2c(=N)n1-c1cccc(Cl)c1,.,/
COc1ccc(NC(=O)N(C)C[C@@H]2OCCCC[C@@H](C)Oc3ccc(NC(=O)Nc4ccc5c(c4)OCO5)cc3C(=O)N([C@H](C)CO)C[C@@H]2C)cc1,118,.
Cc1cc(C(=O)Nc2cccc3c2O[C@H](CN(C)Cc2ccc(Oc4ccccc4)cc2)[C@H](C)CN([C@@H](C)CO)C3=O)n(C)n1,.,.
Cc1noc(C)c1NC(=O)N(C)C[C@H]1Oc2ccc(NS(=O)(=O)c3cccs3)cc2C(=O)N([C@H](C)CO)C[C@H]1C,.,.
C[C@@H]1CCCCO[C@H](CN(C)C(=O)c2ccncc2)[C@@H](C)CN([C@H](C)CO)C(=O)c2cc(NC(=O)NC3CCCCC3)ccc2O1,123,.
Cc1cc(-c2c(C(=O)Sc3ccccc3)c(C)nn2-c2ccccc2)no1,.,/
C=CCNC(=O)[C@H]1[C@@H]2C(=O)O[C@@H](c3ccccc3)[C@@H](c3ccccc3)N2[C@@H](c2ccccc2OCCO)[C@]12C(=O)Nc1ccc(C#CCCO)cc12,.,.
C[C@@H]1CN([C@H](C)CO)C(=O)c2cc(NC(=O)c3ccncc3)ccc2O[C@@H]1CN(C)Cc1ccc(-c2ccccc2)cc1,113,.
Cc1cc(I)ccc1NC(=O)c1ccc(C(C)(C)C)cc1,.,/
Cc1sc(NC(=O)Cn2nc(C(F)(F)F)cc2C)c(C(N)=O)c1C,.,.
COCCOC(=O)N1C(=O)[C@@]2(c3cc(C#CC4(O)CCCCCC4)ccc31)[C@H](C(N)=O)[C@H]1C(=O)O[C@H](c3ccccc3)[C@H](c3ccccc3)N1[C@@H]2c1ccccc1OCCO,.,.
C[C@H]1CN([C@@H](C)CO)C(=O)Cc2cc(N(C)C)ccc2O[C@H]1CN(C)Cc1ccc(C(=O)O)cc1,.,.
CCOC(=O)c1cnc(-c2cccs2)nc1Nc1ccc(Cl)cc1,.,/
COc1ccc(NC(=O)N(C)C[C@H]2Oc3c(cccc3N(C)C)C(=O)N([C@H](C)CO)C[C@@H]2C)cc1,79,.
C[C@H](CO)N1C[C@H](C)[C@H](CN(C)Cc2ccc(C(F)(F)F)cc2)Oc2c(NC(=O)Nc3ccc4c(c3)OCO4)cccc2C1=O,.,.
C=C1C(=O)O[C@@H]2C[C@H](C)[C@@H]3CC(=O)C(C)=C3C[C@H]12,93,.
COCCOC(=O)N1C(=O)[C@@]2(c3ccccc31)[C@H](c1ccc(O)cc1)N1[C@H](c3ccccc3)[C@H](c3ccccc3)OC(=O)[C@H]1[C@@H]2C(=O)NC[C@H](O)c1ccccc1,.,.
COCCOC(=O)N1C(=O)[C@@]2(c3cc(C#CC4(O)CCCCCC4)ccc31)[C@H](C(=O)NC[C@H](O)c1ccccc1)[C@H]1C(=O)O[C@H](c3ccccc3)[C@H](c3ccccc3)N1[C@@H]2c1ccccc1OCCO,141,.
C[C@@H]1CN([C@H](C)CO)C(=O)Cc2cc(NS(=O)(=O)c3cccs3)ccc2O[C@H]1CN(C)S(C)(=O)=O,.,.
C=CCNC(=O)[C@H]1[C@@H]2C(=O)O[C@@H](c3ccccc3)[C@@H](c3ccccc3)N2[C@@H](c2ccccc2OCCO)[C@]12C(=O)Nc1ccc(C#CC3(O)CCCCCC3)cc12,102,.
C[C@H]1CN([C@@H](C)CO)C(=O)c2cccc(NC(=O)C3CC3)c2O[C@H]1CN(C)C(=O)Nc1ccc2c(c1)OCO2,.,.
C[C@H](CO)N1C[C@H](C)[C@@H](CN(C)C(=O)Nc2ccc3c(c2)OCO3)Oc2c(NS(=O)(=O)c3ccccc3)cccc2C1=O,.,.
S=c1nn[nH]n1CCc1ccc(Cl)cc1,.,/
Cc1ccc(S(=O)(=O)Nc2ccc3c(c2)CC(=O)N([C@H](C)CO)C[C@@H](C)[C@@H](CN(C)S(=O)(=O)c2ccccc2)O3)cc1,.,.
SMILES,ROS inducer,YB-1 expr inh
O=C(O)CCCC(=O)Nc1ccccc1SCc1noc(-c2cccs2)n1,.,/
COc1ccc(OC)c(NC(=O)CSc2nc(-c3ccccc3)cs2)c1,.,/
CC1C2CC(C(S(=O)(=O)N3CCOCC3)C2=O)C1(C)C (stereo unspecified),115.0,.
COCCOC(=O)N1C(=O)[C@@]2(c3ccccc31)[C@H](c1ccc(OCCO)cc1)N1[C@H](c3ccccc3)[C@H](c3ccccc3)OC(=O)[C@H]1[C@@H]2C(=O)NC[C@H](O)c1ccccc1,189,.
C[C@H](CO)N1C[C@H](C)[C@@H](CN(C)Cc2ccc(C(F)(F)F)cc2)Oc2c(NC(=O)Nc3ccc4c(c3)OCO4)cccc2C1=O,92.2,.
CCC(C)NC(=O)c1ccc2c(=O)n(Cc3ccc(OC)cc3)c(=O)[nH]c2c1 (stereo unspecified),.,/
COc1ccc(-c2nc3ccc4ccccc4c3c3c2CCC3)cc1,138,.
C[C@@H]1CCCCO[C@H](CN(C)C(=O)CCCN(C)C)[C@@H](C)CN([C@H](C)CO)C(=O)c2cc(NC(=O)Nc3ccccc3)ccc2O1,.,.
Cc1ccc(S(=O)(=O)N2Cc3ccccc3C2)cc1,.,/
O=C(CSc1ncnc2c1nnn2Cc1ccc(F)cc1)OCc1ccccc1,.,/
Cc1noc(C)c1NC(=O)N(C)C[C@@H]1Oc2c(NC(=O)Nc3ccc4c(c3)OCO4)cccc2C(=O)N([C@@H](C)CO)C[C@H]1C,115,.
CC(C)NC(=O)N(C)C[C@@H]1Oc2c(NC(=O)Nc3ccc4c(c3)OCO4)cccc2C(=O)N([C@H](C)CO)C[C@@H]1C,.,.
Cc1ccc(C(=O)CSc2nc(C)nc3sc(C)c(C)c23)cc1,119,/
CCc1ccc(NC(=O)Cn2cc(S(=O)(=O)c3ccccc3)c(=O)c3ccccc32)cc1,.,/
C[C@@H]1CCCCO[C@H](CN(C)C(=O)c2ccccc2)[C@@H](C)CN([C@H](C)CO)C(=O)c2cc(NC(=O)NC3CCCCC3)ccc2O1,.,.
O=C(Nc1ccc([N+](=O)[O-])cc1O)Nc1ccccc1Br,.,3
CCOC(=O)c1c(NC(=O)c2ccco2)sc2c1CCCC2=O,.,/
COc1ccc(C(=O)N(CC#N)CC#N)cc1,.,.
Cc1ccc(S(=O)(=O)Nc2ccc3c(c2)C(=O)N([C@H](C)CO)C[C@H](C)[C@H](CN(C)C(=O)c2ccncc2)OCCCC[C@@H](C)O3)cc1,108,.
Cc1ccc(C(=O)Nc2ccccc2C(=O)N2CCN(c3ccccc3)CC2)cc1S(=O)(=O)N1CCCCC1,144,/
